Several values for one entry are separate records, joined by “and”; a condition that tells them apart may be missing. Identical values can stand only once. About 83,000 compounds went through this panel and 20% of them were active in at least one assay; those are over-represented in the sample as a whole.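 How to read the values: 0–100, growth inhibition (40 = 60% inhibited); 0, no net growth; -100 to 0, cell death (-40 = 40% of starting cells died; -100 = all dead).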 Activity calls are given as the source filed them. The calls were made as follows: active = growth percent below 10; inactive = the rest.
Experiments:
Test in all cases: NCI-60 one-dose screen, 48 h (100 = growth as untreated, 0 = no growth, -100 = all killed)
HCT-15 colon = conditions: 10 µM
HT29 colon = conditions: 10 µM
SNB-75 CNS = conditions: 10 µM
SNB-19 CNS = conditions: 10 µM
U251 CNS = conditions: 10 µM
SK-MEL-5 melanoma = conditions: 10 µM
UACC-62 melanoma = conditions: 10 µM unless noted
LOX IMVI melanoma = conditions: 10 µM
SK-MEL-28 melanoma = conditions: 10 µM
SK-MEL-2 melanoma = conditions: 10 µM
EKVX NSCLC = conditions: 10 µM
SN12C renal = conditions: 10 µM
UO-31 renal = conditions: 10 µM
TK-10 renal = conditions: 10 µM unless noted
ACHN renal = conditions: 10 µM
CAKI-1 renal = conditions: 10 µM
CCRF-CEM leukemia = conditions: 10 µM
A498 renal = conditions: 10 µM
HL-60(TB) leukemia = conditions: 10 µM

Measured: growth

O=[N+]([O-])/C=C/c1ccc(Cl)cc1[N+](=O)[O-]
inactive: SNB-75 CNS 55.4% | SNB-19 CNS 71.8% | SK-MEL-5 melanoma 81.4% | UACC-62 melanoma 73.7% | SK-MEL-28 melanoma 85% | SK-MEL-2 melanoma 102% | EKVX NSCLC 81.8% | SN12C renal 63.2% | TK-10 renal 75.3% | ACHN renal 30.3% | CAKI-1 renal 47.7%
active: HCT-15 colon -37.1% | HT29 colon -91.6% | U251 CNS -39.8% | LOX IMVI melanoma -94.1% | UO-31 renal -45.7% | CCRF-CEM leukemia 8.23%

COc1cc(/C=C\[N+](=O)[O-])ccc1O
inactive: HT29 colon 32.3% and 90.3% | SNB-75 CNS 93.6% and 96.7% | SNB-19 CNS 82.6% and 81.2% | U251 CNS 50.1% and 64.1% | SK-MEL-5 melanoma 77% and 79.3% | UACC-62 melanoma 61.1% and 80.2% | SK-MEL-28 melanoma 55.8% and 97.3% | SK-MEL-2 melanoma 87.7% and 93.5% | EKVX NSCLC 108% and 91.7% | SN12C renal 67.3% and 94.1% | UO-31 renal 44.5% and 70.1% | TK-10 renal 23.5% and 87.1% | ACHN renal 13.4% and 82.9% | CAKI-1 renal 74.4% | A498 renal 97.6% and 102%
-12% (active) and 75.9% (inactive): HCT-15 colon
-66.1% (active) and 46.7% (inactive): LOX IMVI melanoma
6.86% (active) and 70.4% (inactive): CCRF-CEM leukemia

Cc1cc([N+](=O)[O-])c2ccccc2[n+]1[O-]
active: HCT-15 colon -25.7% and -13.2% | HT29 colon -24.6% and -48.6% | SNB-75 CNS -63.6% and -53.8% | SNB-19 CNS -4.83% and -14.1% | U251 CNS -12.7% and -32.2% | SK-MEL-5 melanoma -84% and -58.2% | UACC-62 melanoma -55.5% and -86.3% | LOX IMVI melanoma 7.14% and -48.7% | SK-MEL-2 melanoma -57.5% and -79.5% | SN12C renal -5.98% and -21.1% | UO-31 renal -26.7% and -48.8% | TK-10 renal -31.3% and -29.9% | ACHN renal -35.6% and -73.4% | CAKI-1 renal 8.17% and -82.2% | A498 renal -59.8% and -80.3%
41% (inactive) and -30.6% (active): HL-60(TB) leukemia
17% (inactive) and -2.8% (active): CCRF-CEM leukemia
inactive: SK-MEL-28 melanoma 41.8% and 15.2% | EKVX NSCLC 89.4%

COc1cc([C@@H]2c3cc4c(c(O)c3C[C@H]3COC(=O)[C@@H]32)OCO4)cc(OC)c1OC
active: SNB-19 CNS 7.28% | SK-MEL-5 melanoma -42.8% | SK-MEL-2 melanoma -25.1% | CCRF-CEM leukemia -5.4%
inactive: HCT-15 colon 10.2% | HT29 colon 12.9% | SNB-75 CNS 24% | U251 CNS 23.8% | UACC-62 melanoma 64.3% | LOX IMVI melanoma 19.9% | SK-MEL-28 melanoma 54.3% | EKVX NSCLC 44.2% | SN12C renal 31.8% | UO-31 renal 32.7% | TK-10 renal 38.8% | ACHN renal 33.8% | CAKI-1 renal 20.3%

O=C1CCC(=O)N1SC(Cl)(Cl)Cl
inactive: HCT-15 colon 107% | HT29 colon 102% | SNB-75 CNS 92.1% | SNB-19 CNS 103% | U251 CNS 118% | SK-MEL-5 melanoma 99.5% | UACC-62 melanoma 106% | LOX IMVI melanoma 108% | SK-MEL-28 melanoma 107% | SK-MEL-2 melanoma 97% | EKVX NSCLC 117% | SN12C renal 102% | UO-31 renal 99.1% | TK-10 renal 99.2% | ACHN renal 110% | CAKI-1 renal 109% | CCRF-CEM leukemia 94.5%

O=S(=O)(F)c1ccc(Cl)cc1
inactive: HCT-15 colon 98% | HT29 colon 106% | SNB-75 CNS 92.9% | SNB-19 CNS 101% | U251 CNS 109% | SK-MEL-5 melanoma 108% | UACC-62 melanoma 103% | LOX IMVI melanoma 96.7% | SK-MEL-28 melanoma 119% | SK-MEL-2 melanoma 124% | EKVX NSCLC 110% | SN12C renal 105% | UO-31 renal 91.5% | TK-10 renal 107% | ACHN renal 111% | CAKI-1 renal 105% | A498 renal 122% | HL-60(TB) leukemia 123% | CCRF-CEM leukemia 92.7%
